High-throughput results: PubChem BioAssay, several laboratories
Sampled rows, rich in hits. Any-hit rate of the full collection: about 3.5%.
BoNT A protease = inhibitors of Botulinum neurotoxin A light chain protease; hit rate 0.17% among 360,000; multiplex microsphere protease substrate cleavage, flow cytometry; AID 588499; inhibition, % at 10 µM; note: plate controls were buffer without enzyme for full effect and enzyme alone for no effect
SARS 3CLpro inh = SARS-CoV 3CLpro protease inhibition; inhibition, % at 6 µM; AID 1706; P0C6X7; recombinant SARS-CoV 3CLpro, quenched FRET peptide cleavage; hit rate 0.14% among 290,000; in the data active = inhibition above about 12%
BoNT F protease = blocks Botulinum neurotoxin F light chain protease; hit rate 0.22% among 360,000; Multiplex microsphere protease cleavage assay, flow cytometry; AID 588497; inhibition, % at 10 µM; in the data active = inhibition above about 35%, passing the limit was not always enough; inconclusive = no clear call, values can overlap the other calls; note: plate controls were buffer without enzyme for full effect and enzyme alone for no effect
Autofluor counter = flagged as autofluorescent in microsphere protease counterscreen; compound autofluorescence counterscreen, microsphere flow cytometry; active compounds read high; fluorescence intensity (concentration not given with the values); hit rate 3.1% among 360,000; in the data active = fluorescence intensity above about 16000; inconclusive = no clear call, values can overlap the other calls
Anthrax LF inh2 = anthrax lethal factor protease inhibition; multiplex microsphere protease cleavage assay, LF; inhibition, % at 10 µM; hit rate 0.12% among 360,000; AID 588501; note: plate controls were buffer without enzyme for full effect and enzyme alone for no effect
* = called active by the depositor; ? = inconclusive; . = not tested or not shown; ! = not confirmed by another sample. Cut-off read from the data, not from the text of the source, unless noted: active = inhibition above about 30%; inconclusive = no clear call, values can overlap the other calls; inactive = below that.

SMILES	BoNT A protease	SARS 3CLpro inh	BoNT F protease	Autofluor counter	Anthrax LF inh2
CN(C(=O)CN1C(=O)c2ccccc2S1(=O)=O)c1ccccc1C(=O)O	-1	-10	-6	11522	2
Cc1ccc2c(c1)CCCN2C(=O)C1CCCO1 (configuration not stated)	-3	3	-2	22991*	-2
CCOc1ccc(C(c2c(C)[nH][nH]c2=O)c2c(C)[nH][nH]c2=O)cc1OC	0	-2	-3	2215	0
COc1ccc(NC(=O)c2ccc(C(=O)c3cc(OC)ccc3OC)cc2)cc1	6	2	6	20895*	1
CSc1ccccc1C(=O)NCC1CCCO1 (configuration not stated)	5	8	9	18506*	-2
COc1ccc(-c2onc3ccc(C(=O)/C=C/N(C)C)cc23)cc1	1	1	45*	9723	-10
COc1ccc2nc(NC(=O)CSc3nnc(C)s3)sc2c1	-2	0	-4	21301*	0
C/C(=N\O)C1/C(=N/O)CC2C1C2(C)C (configuration not stated)	-1	-1	-2	23424*	-1
Cc1cc(C)c2c(=O)n(CC(=O)Nc3cccc(Cl)c3C)sc2n1	54*	0	3	3362	1
CCN(CC)CCCNC(=O)C1c2ccccc2Oc2ccccc21	1	-2	4	5036	3
O=C(CN(CC1CCCO1)S(=O)(=O)c1ccc(S(=O)(=O)NC2CC2)cc1)Nc1ccccc1 (configuration not stated)	0	0	-2	2779	-1
Cc1nn(C)c(Cl)c1NC(=O)OCc1ccc(F)cc1	2	-1	4	8567	14
COCCNC(=S)Nc1ccc(N2CCOCC2)c(S(=O)(=O)Nc2ccccc2OC)c1	0	.	-6	3527	-2
Cc1nnc(Sc2nc3c(c(=O)[nH]c(=O)n3C)n2CCCc2ccccc2)s1	.	-2	.	.	.
COc1cccc(OC)c1C(=O)OCC(=O)NCC1CCCCC1	0	.	0	3713	1
O=C(COC(=O)c1cccc(O)c1)Nc1ccc(Cl)cc1C(=O)c1ccccc1	0	6	-5	3256	0
O=C1CSc2ccccc2N1Cc1ccccc1F	-2	-1	-3	24057*	2
COC(=O)Cn1cnc2c(C#N)c3n(c2c1=O)CCCCC3	0	-1	0	23066*	1
COc1cc(SC)ccc1C(=O)NCCOc1c(C)cc(C)cc1C	0	-8	-1	20169*	-2
CCn1cc(C(=O)N2CC(C)CC(C)C2)c(=O)c2cc(S(=O)(=O)N3CCOCC3)ccc21 (configuration not stated)	-2	-2	-4	24578*	1
O=S(=O)(NCC(c1ccccc1)N1CCNCC1)c1ccc(Cl)cc1 (configuration not stated)	-2	-2	-7	21805*	-2
Cc1cccc(-n2nnc(C(=O)NCc3ccccc3Cl)c2N)c1	0	6	1	3216	0
CN(CC(=O)Nc1cccc(F)c1)C(=O)C1CCN(C(=O)c2ccc(Cl)cc2)CC1	0	.	-4	2964	-12
COC(=O)c1scc(C)c1N/N=C(\C)c1cc(F)c(Cl)cc1F	0	0	-2	16330*	-2
CCOC(=O)c1cc(=O)n(-c2ccc(Cl)cc2C)[nH]1	-1	0	-6	2036	2
SMILES	BoNT A protease	SARS 3CLpro inh	BoNT F protease	Autofluor counter	Anthrax LF inh2
CCOc1cc(NC(=S)Nc2ccccc2)c(OCC)cc1NC(=O)c1ccccc1	-2	3	-8	23797*	-3
C=CCN1CC(c2nc3ccccc3n2Cc2ccccc2)CC1=O (configuration not stated)	?	7	-4	20701*	0
COc1ccc(Cc2nc(C)cc(Cl)n2)cc1[N+](=O)[O-]	1	-1	-10	3776	9
CCOC(=O)N1CCN(C/C(C)=C/c2ccccc2)CC1	?	-1	12	20298*	-2
CN(C)S(=O)(=O)c1ccc(C(=O)Nc2ccc3ncccc3c2)cc1	2	4	?	3456	19
CCCCNC(=O)c1ccc(CNc2c(N3CCC(C(=O)OCC)CC3)c(=O)c2=O)cc1	0	-2	-4	23374*!	-4
O=C(CSc1nc2sc3c(c2c(=O)n1-c1ccccc1)CCCC3)NCc1ccco1	-1	-5	-5	4174	-13
O=C(c1ccccc1)N1CCN(Cc2ccccc2C(F)(F)F)CC1	-1	1	-4	4178	-3
